From ChEMBL document CHEMBL3988442, “University of Dundee, Small-Polar-MMV Screening Library” (2021)
Screen size: about 53,000 compounds; about 900 (1.7%) showed an effect of 50% or more. The full list was thinned out, with strong results kept by preference.

These molecules were tested on Mycobacterium tuberculosis (assay: Cornell - Phenotypic assay to identify agents that inhibit growth of Mycobacterium tuberculosis). Conditions: 10 mM as filed; unlikely as a test dose.
Format: functional
Design: scale not given: direction of the effect not stated beside the values

**Q.** Which “Percent Effect” value does the source give for `Cn1cc(NC(=O)N2CCC(c3ccccc3)CC2)ccc1=O` here?
**A.** 23.03%

**Q.** `COc1cccc(CN2CCC(c3nn(CCN)c4nccnc34)C2)c1` (configuration not stated) was tested. Which “Percent Effect” value did it give?
**A.** -33.21%

**Q.** Which “Percent Effect” value does the source give for `Cc1ccc(-c2nnc(CN3CCN(c4ccccn4)CC3)o2)cc1` here?
**A.** -16.82%

**Q.** `Cc1noc(C)c1CNC(=O)Nc1ccc(N2CCOC2=O)cc1` was tested. Which “Percent Effect” value did it give?
**A.** -58.42%

**Q.** With `COCCNC(=O)c1ccccc1-n1cc(CN)cn1` as the molecule, how does the “Percent Effect” value read?
**A.** -18.17%

**Q.** For `Cc1nn(C)c(C)c1CN1CCCC1c1nccc(CN(C)C)n1` (configuration not stated), which “Percent Effect” value is on record?
**A.** -90.49%

**Q.** Which “Percent Effect” value does the source give for `Cc1cn([C@H]2CCNC[C@]2(C)O)c(=O)[nH]c1=O` here?
**A.** 34.03%

**Q.** `Cc1nn(C)c(C)c1C(=O)NCc1cc(N(C)C)nc2ccccc12` was tested. Which “Percent Effect” value did it give?
**A.** -29.39%

**Q.** How did the “Percent Effect” value turn out when `O=C1CCC(=O)N1c1nn(Cc2ccc(F)cc2)cc1Cl` was run?
**A.** -47.77%

**Q.** For `COCCNC(=O)c1ccoc1CN1c2ccccc2CC1C` (configuration not stated), which “Percent Effect” value is on record?
**A.** 34.19%

**Q.** With `CC(=O)NCCNc1nc(-c2ccccn2)nc2c1c(C)nn2C` as the molecule, how does the “Percent Effect” value read?
**A.** 12.46%

**Q.** Which “Percent Effect” value does the source give for `COc1ccc(CN2CCC(CO)(Cc3ccc(Cl)cc3)CC2)c(O)c1` here?
**A.** 23.78%

**Q.** Which “Percent Effect” value does the source give for `NCc1cn(-c2ccccc2C(=O)NCc2ccccc2Cl)cn1` here?
**A.** -8.218%

**Q.** For `Cc1[nH]n(-c2ccccc2)c2nnc(N)c1-2`, which “Percent Effect” value is on record?
**A.** 107.4%

**Q.** With `Cc1ccc(-c2noc(C3CCN3C(=O)c3cc[nH]n3)n2)s1` (configuration not stated) as the molecule, how does the “Percent Effect” value read?
**A.** 52.32%

**Q.** `COC(=O)COc1c(F)cc(Br)cc1C(C)=O` was tested. Which “Percent Effect” value did it give?
**A.** -28.15%

**Q.** `CCOc1ncccc1NC(=O)N1CCC(n2cncn2)CC1` was tested. Which “Percent Effect” value did it give?
**A.** 14.59%

**Q.** With `CS(=O)(=O)NCC1Cc2ccccc2O1` (configuration not stated) as the molecule, how does the “Percent Effect” value read?
**A.** -12.85%

**Q.** `Cn1nnc(NCc2ccc(-c3ccc(Cl)cc3)o2)n1` was tested. Which “Percent Effect” value did it give?
**A.** 60.16%

**Q.** How did the “Percent Effect” value turn out when `Cc1cc2nc(O)c(O)nc2cc1S(=O)(=O)NC1CC1` was run?
**A.** 1.29%

**Q.** `Cc1cc(C[C@@H]2CCC[C@H]2NCc2cc(C)c(O)c(C)c2)on1.O=C(O)CC(O)(CC(=O)O)C(=O)O` was tested. Which “Percent Effect” value did it give?
**A.** 77.55%

**Q.** Which “Percent Effect” value does the source give for `Oc1cc(C2CCCCN2Cc2cccs2)nc(-c2ccccn2)n1` (configuration not stated) here?
**A.** 21.14%

**Q.** How did the “Percent Effect” value turn out when `Cc1nn(C)c2nc(N(CCN(C)C)C3CCCC3)sc12` was run?
**A.** 19.35%

**Q.** With `CCC/N=c1/c(NC(=O)NCCCOC)c(O)oc2ccccc12` as the molecule, how does the “Percent Effect” value read?
**A.** -33.59%

**Q.** `CCc1nn(-c2cc(Oc3cccc(C)c3)nc(C)n2)c(N)c1C#N` was tested. Which “Percent Effect” value did it give?
**A.** 11.01%

**Q.** How did the “Percent Effect” value turn out when `CCOCC(=O)Nc1ccc(N2CCSCC2)cc1C` was run?
**A.** 35.44%

**Q.** With `O=S(=O)(c1ccccc1Br)N1CCC2(CC1)OCCS2` as the molecule, how does the “Percent Effect” value read?
**A.** 54.27%

**Q.** For `CN(C(=O)NC1CC1)C1CCN(c2ccc(Cl)cc2)CC1`, which “Percent Effect” value is on record?
**A.** 17.37%

**Q.** With `CN1C(=O)C2(CCN(CC3CC3)CC2)c2ccccc21.O=C(O)C(F)(F)F` as the molecule, how does the “Percent Effect” value read?
**A.** -19.06%

**Q.** With `Cc1cc(C(C)(O)CNC(=O)C2(C)CCCC2)c(C)o1` (configuration not stated) as the molecule, how does the “Percent Effect” value read?
**A.** 32.83%

**Q.** For `COCCO[C@@H]1CCN(C(=O)c2ccnnc2)[C@H]1Cc1cnn(C)c1`, which “Percent Effect” value is on record?
**A.** 2.018%

**Q.** Which “Percent Effect” value does the source give for `Cc1noc(C(C)N2CCN(CC(=O)N3CCOCC3)CC2)n1` (configuration not stated) here?
**A.** -22.01%

**Q.** `COC(=O)c1ccn(CC(=O)Nc2nn(CC3CC3)c3ccccc23)n1` was tested. Which “Percent Effect” value did it give?
**A.** 50.91%

**Q.** With `NC(=O)CCNCc1c(Cl)cccc1N1CCCC1` as the molecule, how does the “Percent Effect” value read?
**A.** -9.412%

**Q.** `CN(C)CCN1CCC2(CC1)CN(c1cccnc1)C(=O)CO2` was tested. Which “Percent Effect” value did it give?
**A.** -2.61%

**Q.** How did the “Percent Effect” value turn out when `Cc1ccc(N(C)[C@@H]2CC[C@@H]3CN(C(=O)C4CCOCC4)C[C@@H]32)nn1` was run?
**A.** -1.727%

**Q.** Which “Percent Effect” value does the source give for `COc1ccc(Cl)cc1-c1nc(N)nc(N)n1` here?
**A.** -5.371%

**Q.** For `Cc1nc2c(c(C)c1CC(=O)Nc1ccnn1C(C)C)c(=O)[nH]n2C`, which “Percent Effect” value is on record?
**A.** -6.05%

**Q.** `COC(=O)c1ccc(C(=O)NCC(O)c2cccn2C)cc1` (configuration not stated) was tested. Which “Percent Effect” value did it give?
**A.** 64.24%

**Q.** Which “Percent Effect” value does the source give for `CCc1sc(-c2nnc(CNC(C)Cn3cccn3)o2)cc1C` (configuration not stated) here?
**A.** 50.91%

**Q.** With `c1ccc(CCN2CC(n3cccn3)C2)nc1` as the molecule, how does the “Percent Effect” value read?
**A.** -9.048%

**Q.** How did the “Percent Effect” value turn out when `O=C1C(CS(=O)(=O)Nc2ccc(Br)cc2)=NC(=O)n2cccc21` was run?
**A.** 17.38%

**Q.** With `CC(C)NC(=O)[C@@H]1CN(C(=O)C2CC2)C[C@]12Cc1ccccc1C(=O)N2` as the molecule, how does the “Percent Effect” value read?
**A.** 41.43%

**Q.** How did the “Percent Effect” value turn out when `CC1Cn2c(nc3c2c(=O)[nH]c(=O)n3C)O1` (configuration not stated) was run?
**A.** -12.37%

**Q.** Which “Percent Effect” value does the source give for `Cc1nc(Nc2cnccn2)cc(C2CCN(CCO)C2)n1.O=CO` (configuration not stated) here?
**A.** -24.26%

**Q.** Which “Percent Effect” value does the source give for `OC(CN1CCC(c2ccn[nH]2)CC1)c1ccccc1F` (configuration not stated) here?
**A.** 11.88%

**Q.** `Cn1cc(-c2cnc(N3CCCC3)nc2)cc1C(=O)O` was tested. Which “Percent Effect” value did it give?
**A.** 95.84%

**Q.** With `CCn1nccc1CN(C)C(=O)Cn1nc(C)c(C)c1C` as the molecule, how does the “Percent Effect” value read?
**A.** 1.975%

**Q.** For `COc1cc(N2C[C@@H]3COC[C@]3(COc3cccnc3)C2)ncn1.O=C(O)C(F)(F)F.O=C(O)C(F)(F)F`, which “Percent Effect” value is on record?
**A.** -11.05%

**Q.** Which “Percent Effect” value does the source give for `CCNC(=O)CS(=O)(=O)NC1CCC(C)CC1` (configuration not stated) here?
**A.** -36.82%

**Q.** `COc1ccc(CNCC2CCN(c3ccccc3OC)C2)cc1O` (configuration not stated) was tested. Which “Percent Effect” value did it give?
**A.** 59.98%

**Q.** For `COCc1nc(C(=O)N2CCCC(n3cccn3)C2)cs1` (configuration not stated), which “Percent Effect” value is on record?
**A.** 67.19%
